This is one part of a sample in which hits are shown more often than they occur.
DT40 TDP1 CPT: qHTS for Inhibitors of human tyrosyl-DNA phosphodiesterase 1 (TDP1): qHTS in cells in presence of CPT | hit rate 12% among 420,000 | chicken DT40 Tdp1-/-;hTDP1 cells + 20 nM CPT, ATP luminescence, 48 h | Potency, µM (top dose mostly 46.2 µM), inactives show at the top dose activity change, negative = growth inhibition, usual class: inhibitors | AID 686979, 2013; further: potency means the concentration at half of the fitted maximal effect; nearly all actives have a fitted effect of over 55% in size
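Chicken DT40 Tdp1-/- cells complemented with human TDP1, 400 cells/well, exposed to compounds plus 20 nM camptothecin for at least 48 h at 37 C; viability read as ATP content by CellTiter-Glo luminescence.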
ALOX12 inh: Primary qHTS assay for inhibitors of human arachidonate 12S-lipoxygenase (ALOX12): Round 2; Polyunsaturated fatty acid lipoxygenase ALOX12 (Homo sapiens), P18054; Potency, µM (doses to about 108 µM), for the others: at the top dose activity change, negative = inhibition, hits mostly inhibitors; purified 12hLO, xylenol orange hydroperoxide absorbance; hit rate 1.1% among 580,000; further: potency means the concentration at half of the fitted maximal effect
Target sequence (P18054 whole entry, looked up): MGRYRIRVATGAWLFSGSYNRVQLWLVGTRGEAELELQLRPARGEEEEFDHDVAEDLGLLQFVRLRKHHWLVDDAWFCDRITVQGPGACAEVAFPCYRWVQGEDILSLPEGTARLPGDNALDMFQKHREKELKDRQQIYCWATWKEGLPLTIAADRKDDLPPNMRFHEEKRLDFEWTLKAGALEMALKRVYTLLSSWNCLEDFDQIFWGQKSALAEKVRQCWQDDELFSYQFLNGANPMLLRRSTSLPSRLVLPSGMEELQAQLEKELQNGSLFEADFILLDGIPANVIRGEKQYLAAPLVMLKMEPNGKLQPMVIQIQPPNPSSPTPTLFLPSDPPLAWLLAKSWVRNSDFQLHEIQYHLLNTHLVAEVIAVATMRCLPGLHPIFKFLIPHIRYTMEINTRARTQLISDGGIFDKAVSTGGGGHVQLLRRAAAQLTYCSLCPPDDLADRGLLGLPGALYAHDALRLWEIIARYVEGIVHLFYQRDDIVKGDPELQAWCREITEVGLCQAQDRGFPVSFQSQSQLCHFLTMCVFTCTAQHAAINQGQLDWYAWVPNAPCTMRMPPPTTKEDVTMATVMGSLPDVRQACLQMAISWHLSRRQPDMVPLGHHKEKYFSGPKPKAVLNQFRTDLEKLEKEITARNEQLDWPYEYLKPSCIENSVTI
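Purified human 12hLO (150 nM final) in 25 mM Hepes, 0.01% Triton X-100, pH 7.0 was preincubated 15 min at room temperature with compound. Then 40 uM arachidonic acid was added, 30 min. Hydroperoxide was read by Fe-XO absorbance ratio 573/405 nm.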
IL-1B inflam inh: qHTS for Inhibitors of Inflammasome Signaling: IL-1-beta AlphaLISA Primary Screen; THP-1 LPS/ATP IL-1B secretion, AlphaLISA, 16 h; stronger effect = lower value; activity change, % at 57.5 µM; hit rate 4.7% among 360,000; AID 743279, 2014; in the data active means activity change below about -50%; inconclusive means mostly about -30% to -49%
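Secreted IL-1B measured by AlphaLISA bead assay after 16 h compound exposure of THP-1 cells; compounds (final up to 57.5 uM) added 1 h before LPS (250 ng/mL) and ATP (1.25 mM) stimulation; lower signal means less secretion.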
HT1080NT lethal: qHTS for induction of synthetic lethality in tumor cells producing 2HG: qHTS for the HT-1080-NT fibrosarcoma cell line; HT-1080-NT fibrosarcoma viability, CellTiter-Glo ATP luminescence, 48 h; Potency, µM (highest dose often 46.1 µM), for inactives: at the top dose activity, negative = less viability, most hits filed as cytotoxic; hit rate 1.6% among 360,000;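 further: NT is the 2HG producing partner of a matched IDH1 knockdown line; potency means the concentration at half of the fitted maximal effect; 0% = DMSO-treated cells and -100% = media-only wells without cells; nearly all actives have a fitted effect of over 55% in size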
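Viability of the 2HG-overproducing fibrosarcoma line after 48 hours of compound exposure at 37 degrees C was determined by luminescence with CellTiter-Glo, and concentration-effect curves were then fitted and categorized.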
TDP1 cell noCPT: qHTS for Inhibitors of human tyrosyl-DNA phosphodiesterase 1 (TDP1): qHTS in cells in absence of CPT; DT40 Tdp1-/- hTDP1 cells, no CPT, ATP luminescence, 48 h; Potency, µM (doses to about 46.2 µM), for the others: at the highest dose activity change, negative = growth inhibition, actives largely listed as inhibitors; hit rate 15% among 420,000; AID 686978, 2013; further: potency means the concentration at half of the fitted maximal effect; nearly all actives have a fitted effect of over 55% in size
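No-CPT arm: Tdp1-/-;hTDP1 DT40 cells (400/well) plus compounds, incubated ≥48 hr at 37 °C. Readout CellTiter-Glo luminescence.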
HT1080 IDH1KD tx: qHTS for induction of synthetic lethality in tumor cells producing 2HG: qHTS for the HT-1080-IDH1KD cell line; HT-1080 IDH1 knockdown viability, ATP luminescence, 48 h; Potency, µM (highest dose often 46.1 µM), inactives show at the top dose activity, negative = toxicity, actives largely listed as cytotoxic; hit rate 2% among 360,000; AID 686971, 2013;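 further: potency means the concentration at half of the fitted maximal effect; 0% = DMSO wells and -100% = cell-free medium wells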
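After a 2 h attachment period, IDH1KD HT-1080 cells took pin-transferred compound for 48 h at 37 °C; ATP-based luminescence after 10 min room-temperature reagent incubation reported viability.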
* marks the source's active call; other numbers are inactive results; i = inactive; ? = inconclusive; nt = no result shown; [ ] = another dose, or the depositor's remark. Unless noted, the call rests on the fitted dose curve; in most records, active means well fitted curve in the direction sought with a large enough effect; inconclusive means small, poorly fitted or top-dose-only effect, or another doubt; inactive means no such curve, though single readings can be large; an effect the other way counts as inactive or inconclusive. Unless noted, on the % scale 0 is the no-effect control and ±100 the full control effect.

SMILES | DT40 TDP1 CPT | ALOX12 inh | IL-1B inflam inh | HT1080NT lethal | TDP1 cell noCPT | HT1080 IDH1KD tx
CCN(CC)CCN(C(=O)CCS(=O)(=O)c1ccccc1)c1nc2cc3c(cc2s1)OCO3 | 8.2µM* | 0% | ? | -23% | 12µM* | ?
O=C(O)c1ccc(NC(=O)c2cc(-c3ccco3)nc3ccccc23)cc1 | nt | 7.9µM* | nt | nt | nt | nt
CCOc1cc(/C=C2\C(=N)N3N=C(S(C)(=O)=O)SC3=NC2=O)ccc1OCCOc1cccc(OC)c1 | -3% | ? | -9 | ? | 13µM* | -21%
CCOc1ccc(/C=N/NC(=O)c2[nH]c3ccc(C)cc3c2C)cc1 | -10% | 0% | -24 | -7% | -27% | -12%
CC(=O)Nc1ccc(N2CCC(C)CC2)c([N+](=O)[O-])c1 | -14% | -21% | -18 | ? | -18% | -12%
O=c1c2ccccc2c(C=NCCCN2CCOCC2)c(O)n1Cc1ccccc1 | 18µM* | -9% | -8 | -15% | ? | -22%
COc1ccc(NC(=O)N2C[C@@H]3C[C@H](C2)c2ccc(NC(=O)Nc4cccc(C#N)c4)c(=O)n2C3)cc1 | nt | -39% | nt | nt | nt | nt
O=C(Nc1ccc(Cl)cc1)c1nc[nH]c1C(=O)NCCCCNC(=O)c1[nH]cnc1C(=O)Nc1ccc(Cl)cc1 | 5.8µM* | 3% | ? | 7% | 4.6µM* | 9%
CCN(CC)S(=O)(=O)c1cc(NC(=O)c2cc([N+](=O)[O-])ccc2N2CCOCC2)ccc1C | ? | 0% | i | -14% | 16µM* | -15%
CC1=C(C(=O)OC(C)(C)C)C(c2cccc3ccccc23)NC(=S)N1 (stereo not drawn) | nt | 51% | nt | nt | nt | nt
CC1CCN(S(=O)(=O)c2cccc(C(=O)N3CCN(c4ccc(F)cc4)CC3)c2)CC1 | 15µM* | -20% | -14 | ? | ? | -23%
Cc1c(C(=O)N2CCN(c3ccc(C(F)(F)F)cn3)CC2)oc2ccccc12 | 23µM* | 0% | 26 | 0% | 18µM* | -5%
COc1ccc(NS(=O)(=O)c2cccc(C(=O)N/N=C/c3cn(-c4ccccc4)nc3-c3ccc(OC)cc3)c2)cc1 | ? | -1% | -9 | 18% | -21% | 19%
O=C(Nc1ccccc1)c1cc2n(n1)CCN(C(=O)CCn1cnnn1)C2 | nt | 3% | nt | nt | nt | nt
CC1=NN(C(=O)Cn2nc([N+](=O)[O-])cc2C)C(O)(C(F)(F)F)C1 (stereo not drawn) | -6% | -10% | 57 | 12% | -18% | 13%
N=c1n(Cc2ccccc2)c2ccccc2n1CC(O)c1ccccc1 (stereo not drawn) | 10µM* | -20% | ? | ? | 21µM* | ?
O=C(Cn1nc(-c2ccc(Cl)cc2)c2ccccc2c1=O)Nc1ccc2ccccc2c1 | nt | 8% | nt | nt | nt | nt
O=C(Nc1ccc(CN2CCCCC2)cc1)c1sc2ccccc2c1Cl | 13µM* | 5% | -57* | ? | 16µM* | ?
C#CCOc1c(Cl)cc(/C=C2\NC(=O)NC2=O)cc1OCC | nt | -26% | nt | nt | nt | nt
COc1ccc(CNC(=O)N2C[C@@H](Oc3cccnc3)C[C@@H]2C(=O)N2CCOCC2)cc1 | nt | 43% | nt | nt | nt | nt
Cc1ccc(-c2cc(N3CCCN(C(=O)c4ccccc4C)CC3)n[nH]2)cc1C | nt | 26% | nt | nt | nt | nt
O=c1c2ccccc2ncn1Cc1cccc2ccccc12 | ? | -1% | -54* | -2% | -13% | 1%
CN(C)c1ccc(C(=O)N(Cc2ccccc2)Cc2ccccc2)cc1 | ? | -37% | 0 | -12% | ? | -18%
Cc1ccc2nc(NC(=O)CCn3c(=O)sc4ccccc43)sc2c1 | 18µM* | -2% | 27 | 1% | ? | -6%
CCOC(=O)c1c(N)n(C2CC(C)(C)NC(C)(C)C2)c2nc3ccccc3nc12 | ? | nt | -65* | ? | -27% | ?
O=C1CC(C(=O)Nc2ccc(Cl)cc2)c2ccc(F)cc2N1 (stereo not drawn) | nt | -6% | nt | nt | nt | nt
C(=C\c1sc(Nc2ccccc2)n[n+]1-c1ccccc1)/c1ccccc1 | 5.2µM* | 50µM* | -98* | -6% | 8.2µM* | -8%

Source: PubChem BioAssay
